Test results reported in the supplement of paper PMC10849652.
The full data set covers some 7,900 targets. This sample favours those with a hit. About 0.6% of all pairs of compound and target were hits. A number with no mark means an inactive call.

Compound: CC(C)C1=C2N=C(C=C(N2N=C1)NCC3=CC=CC=C3)NCCCCCCN
Experiment: log2 fold change, soluble protein after heating vs DMSO (PISA); higher = thermal stabilisation; K562 cells, 10 uM, 30 min; active = over 0.2 and 3.5 SD of the protein, either way, in both replicates (recomputed)
In short: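 Soluble protein was quantified by TMTpro 16plex LC-MS/MS after channel sums were equalised. It was obtained as the supernatant after 21,000xg for 90 min from pooled aliquots of K562 cells (2×10^6 cells/mL, 10 μM compound, 30 min) heated for 3 min across 48°C-58°C and extracted in PBS with 0.5% NP-40 at 4°C. Thermal stability values are relative to control samples and come from duplicates. They are given as log2 fold changes.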

Sequence of UniProt O60573 (O60573 whole entry, looked up): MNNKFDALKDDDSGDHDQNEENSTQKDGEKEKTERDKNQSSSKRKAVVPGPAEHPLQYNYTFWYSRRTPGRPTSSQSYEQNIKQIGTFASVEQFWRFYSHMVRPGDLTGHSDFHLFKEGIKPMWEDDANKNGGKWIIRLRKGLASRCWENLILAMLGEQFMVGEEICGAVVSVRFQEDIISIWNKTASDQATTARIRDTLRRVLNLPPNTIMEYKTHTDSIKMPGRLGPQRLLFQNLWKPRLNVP
Sequence of UniProt Q9NXW2 (Q9NXW2 whole entry, looked up): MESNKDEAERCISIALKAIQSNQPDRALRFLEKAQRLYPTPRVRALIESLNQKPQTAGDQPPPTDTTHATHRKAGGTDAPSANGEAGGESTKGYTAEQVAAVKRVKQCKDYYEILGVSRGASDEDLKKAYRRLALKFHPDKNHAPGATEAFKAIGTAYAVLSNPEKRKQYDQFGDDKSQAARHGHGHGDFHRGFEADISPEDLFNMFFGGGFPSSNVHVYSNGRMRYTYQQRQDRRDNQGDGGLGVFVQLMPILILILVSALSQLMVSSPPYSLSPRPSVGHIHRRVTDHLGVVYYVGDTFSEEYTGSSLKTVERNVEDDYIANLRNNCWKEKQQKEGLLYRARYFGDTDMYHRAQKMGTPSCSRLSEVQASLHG
Sequence of UniProt P25685 (P25685 whole entry, looked up): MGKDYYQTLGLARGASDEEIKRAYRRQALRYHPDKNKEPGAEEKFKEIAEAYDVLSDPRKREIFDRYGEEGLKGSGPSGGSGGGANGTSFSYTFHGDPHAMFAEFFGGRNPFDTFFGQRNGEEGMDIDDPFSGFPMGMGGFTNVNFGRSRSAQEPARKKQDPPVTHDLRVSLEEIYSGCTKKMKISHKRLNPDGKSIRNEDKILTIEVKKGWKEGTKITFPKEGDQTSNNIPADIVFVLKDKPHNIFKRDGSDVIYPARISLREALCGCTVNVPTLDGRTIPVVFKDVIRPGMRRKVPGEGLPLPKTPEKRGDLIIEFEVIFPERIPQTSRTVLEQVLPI
Sequence of UniProt P09622 (P09622 whole entry, looked up): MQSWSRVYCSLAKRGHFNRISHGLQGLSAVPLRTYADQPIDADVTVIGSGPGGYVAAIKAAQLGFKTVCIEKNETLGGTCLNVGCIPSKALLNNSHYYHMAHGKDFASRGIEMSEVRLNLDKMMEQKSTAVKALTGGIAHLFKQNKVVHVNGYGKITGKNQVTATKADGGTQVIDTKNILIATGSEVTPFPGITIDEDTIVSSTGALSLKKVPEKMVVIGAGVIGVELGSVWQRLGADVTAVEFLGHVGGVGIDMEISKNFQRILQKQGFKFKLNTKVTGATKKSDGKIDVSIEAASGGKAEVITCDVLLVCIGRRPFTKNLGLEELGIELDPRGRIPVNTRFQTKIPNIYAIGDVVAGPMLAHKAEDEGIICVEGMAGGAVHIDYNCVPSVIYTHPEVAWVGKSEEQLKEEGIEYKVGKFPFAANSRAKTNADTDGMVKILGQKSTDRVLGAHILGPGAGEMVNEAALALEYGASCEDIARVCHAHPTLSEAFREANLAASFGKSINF
Sequence of UniProt Q5QP82 (Q5QP82 whole entry, looked up): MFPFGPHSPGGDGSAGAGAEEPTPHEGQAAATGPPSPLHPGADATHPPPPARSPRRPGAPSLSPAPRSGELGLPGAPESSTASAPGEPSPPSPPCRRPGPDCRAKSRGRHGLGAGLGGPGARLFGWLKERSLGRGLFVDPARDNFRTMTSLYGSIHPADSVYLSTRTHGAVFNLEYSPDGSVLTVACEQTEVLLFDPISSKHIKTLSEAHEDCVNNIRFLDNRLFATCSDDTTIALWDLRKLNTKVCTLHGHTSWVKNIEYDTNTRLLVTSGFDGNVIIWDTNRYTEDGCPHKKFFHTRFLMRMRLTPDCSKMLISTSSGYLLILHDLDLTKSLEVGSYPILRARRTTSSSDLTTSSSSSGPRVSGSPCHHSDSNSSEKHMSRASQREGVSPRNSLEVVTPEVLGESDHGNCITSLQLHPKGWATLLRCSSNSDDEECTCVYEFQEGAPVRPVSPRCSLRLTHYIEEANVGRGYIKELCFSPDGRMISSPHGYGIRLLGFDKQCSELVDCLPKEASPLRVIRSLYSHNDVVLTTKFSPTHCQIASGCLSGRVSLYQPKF
Sequence of UniProt Q5QJE6 (Q5QJE6 whole entry, looked up): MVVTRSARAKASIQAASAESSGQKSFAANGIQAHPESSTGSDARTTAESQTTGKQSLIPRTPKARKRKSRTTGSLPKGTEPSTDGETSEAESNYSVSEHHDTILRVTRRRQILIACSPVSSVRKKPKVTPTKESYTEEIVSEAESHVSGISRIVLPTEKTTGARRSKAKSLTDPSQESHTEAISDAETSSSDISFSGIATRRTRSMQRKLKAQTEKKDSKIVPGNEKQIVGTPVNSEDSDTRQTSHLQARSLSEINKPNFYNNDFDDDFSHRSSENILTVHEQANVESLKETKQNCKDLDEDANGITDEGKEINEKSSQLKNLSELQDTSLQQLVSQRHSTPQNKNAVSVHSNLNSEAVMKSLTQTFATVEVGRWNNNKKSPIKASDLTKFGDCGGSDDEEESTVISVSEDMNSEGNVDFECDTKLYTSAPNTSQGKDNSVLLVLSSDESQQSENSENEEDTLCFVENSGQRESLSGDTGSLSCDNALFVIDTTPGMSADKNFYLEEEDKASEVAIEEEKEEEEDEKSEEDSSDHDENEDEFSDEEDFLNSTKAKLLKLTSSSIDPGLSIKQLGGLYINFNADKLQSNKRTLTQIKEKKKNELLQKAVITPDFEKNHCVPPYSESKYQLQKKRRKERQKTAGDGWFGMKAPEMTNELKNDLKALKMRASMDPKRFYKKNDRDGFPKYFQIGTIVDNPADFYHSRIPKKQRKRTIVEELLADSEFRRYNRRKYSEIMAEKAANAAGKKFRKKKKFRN
Sequence of UniProt Q5NDL2 (Q5NDL2 whole entry, looked up): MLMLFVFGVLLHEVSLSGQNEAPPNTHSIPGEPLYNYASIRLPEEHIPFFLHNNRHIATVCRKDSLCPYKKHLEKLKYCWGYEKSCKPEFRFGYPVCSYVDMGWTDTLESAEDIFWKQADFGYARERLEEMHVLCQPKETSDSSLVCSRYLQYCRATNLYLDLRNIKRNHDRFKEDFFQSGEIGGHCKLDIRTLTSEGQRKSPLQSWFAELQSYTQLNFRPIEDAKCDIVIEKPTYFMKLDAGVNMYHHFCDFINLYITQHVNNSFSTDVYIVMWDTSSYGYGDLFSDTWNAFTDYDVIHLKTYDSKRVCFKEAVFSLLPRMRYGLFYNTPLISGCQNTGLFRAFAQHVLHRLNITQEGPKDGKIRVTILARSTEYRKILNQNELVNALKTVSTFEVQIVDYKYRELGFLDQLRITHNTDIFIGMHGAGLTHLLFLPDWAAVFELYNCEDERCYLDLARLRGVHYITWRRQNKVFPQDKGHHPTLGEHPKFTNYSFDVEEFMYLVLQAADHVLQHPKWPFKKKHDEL
Sequence of UniProt O43237 (O43237 whole entry, looked up): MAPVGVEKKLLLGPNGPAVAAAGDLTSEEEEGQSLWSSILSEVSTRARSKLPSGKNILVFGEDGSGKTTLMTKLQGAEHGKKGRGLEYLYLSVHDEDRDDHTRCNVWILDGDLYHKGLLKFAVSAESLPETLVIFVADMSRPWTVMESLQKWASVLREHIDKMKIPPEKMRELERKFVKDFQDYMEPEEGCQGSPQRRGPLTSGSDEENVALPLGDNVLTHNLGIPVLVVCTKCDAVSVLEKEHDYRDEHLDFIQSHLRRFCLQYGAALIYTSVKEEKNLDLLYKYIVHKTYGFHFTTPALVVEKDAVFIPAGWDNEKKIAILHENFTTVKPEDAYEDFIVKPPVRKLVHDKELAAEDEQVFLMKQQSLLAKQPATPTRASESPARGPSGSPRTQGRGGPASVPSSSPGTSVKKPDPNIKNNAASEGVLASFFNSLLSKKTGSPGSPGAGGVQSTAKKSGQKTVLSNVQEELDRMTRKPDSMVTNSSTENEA
Sequence of UniProt Q58WW2 (Q58WW2 whole entry, looked up): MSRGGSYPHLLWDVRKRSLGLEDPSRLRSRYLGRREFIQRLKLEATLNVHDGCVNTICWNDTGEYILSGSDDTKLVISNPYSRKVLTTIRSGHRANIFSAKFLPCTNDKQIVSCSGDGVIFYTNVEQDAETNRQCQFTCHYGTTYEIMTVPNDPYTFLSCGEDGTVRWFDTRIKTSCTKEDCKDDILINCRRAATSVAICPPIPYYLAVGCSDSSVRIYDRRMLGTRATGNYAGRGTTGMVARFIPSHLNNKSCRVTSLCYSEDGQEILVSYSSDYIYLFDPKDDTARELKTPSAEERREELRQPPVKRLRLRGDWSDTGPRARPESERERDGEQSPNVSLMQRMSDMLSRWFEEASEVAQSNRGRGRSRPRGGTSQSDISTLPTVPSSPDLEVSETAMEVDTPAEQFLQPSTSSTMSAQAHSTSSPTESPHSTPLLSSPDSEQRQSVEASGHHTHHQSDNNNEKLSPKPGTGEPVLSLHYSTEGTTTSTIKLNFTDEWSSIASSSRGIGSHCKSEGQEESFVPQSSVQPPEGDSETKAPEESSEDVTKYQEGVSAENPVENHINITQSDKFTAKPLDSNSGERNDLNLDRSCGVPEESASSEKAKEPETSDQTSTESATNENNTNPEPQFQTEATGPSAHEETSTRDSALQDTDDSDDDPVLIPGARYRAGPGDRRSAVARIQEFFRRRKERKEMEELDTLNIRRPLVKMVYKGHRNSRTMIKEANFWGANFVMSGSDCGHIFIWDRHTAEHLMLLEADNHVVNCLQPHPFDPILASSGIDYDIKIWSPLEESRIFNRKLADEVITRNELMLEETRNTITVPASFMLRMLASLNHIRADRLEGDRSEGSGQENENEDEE
Sequence of UniProt Q96E09 (Q96E09 whole entry, looked up): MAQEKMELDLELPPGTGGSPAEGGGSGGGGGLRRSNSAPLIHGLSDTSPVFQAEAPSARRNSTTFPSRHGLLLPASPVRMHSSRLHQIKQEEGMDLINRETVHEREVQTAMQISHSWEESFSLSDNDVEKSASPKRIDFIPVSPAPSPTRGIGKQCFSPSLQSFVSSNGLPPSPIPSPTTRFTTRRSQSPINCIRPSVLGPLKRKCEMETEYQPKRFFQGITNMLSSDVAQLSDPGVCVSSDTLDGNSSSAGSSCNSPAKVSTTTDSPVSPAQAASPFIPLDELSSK

Row | Target | log2 fold change
1 | EOGT (UniProt Q5NDL2) | -0.024
2 | CUEDC2 (UniProt Q9H467) | -0.003
3 | DDX5 (UniProt P17844) | -0.12
4 | EIF4E2 (UniProt O60573) | -0.109
5 | ERLIN1 (UniProt O75477) | -0.269 (active)
6 | EEF1AKNMT (UniProt Q8N6R0) | -0.199
7 | EIF4A1 (UniProt P60842) | -0.124
8 | DCTPP1 (UniProt Q9H773) | 0.075
9 | DNAJB12 (UniProt Q9NXW2) | -0.012
10 | DDX4 (UniProt Q9NQI0) | 0.02
11 | EXOC2 (UniProt Q96KP1) | -0.43 (active)
12 | DMAC1 (UniProt Q96GE9) | 0.019
13 | EEA1 (UniProt Q15075) | 0.025
14 | DDX46 (UniProt Q7L014) | -0.034
15 | CYP51A1 (UniProt Q16850) | 0.782 (active)
16 | DCTN1 isoform 4 (UniProt Q14203) | -0.303 (active)
17 | CWC27 (UniProt Q6UX04) | 0.018
18 | DNAJC19 (UniProt Q96DA6) | -0.153
19 | DUS2 (UniProt Q9NX74) | 0.043
20 | ECH1 (UniProt Q13011) | -0.164

Row | Target | log2 fold change
21 | DBT (UniProt P11182) | 0.027
22 | FAAP100 (UniProt Q0VG06) | -0.043
23 | FAM207A (UniProt Q9NSI2) | -0.066
24 | EEF1D isoform 2 (UniProt P29692) | -0.051
25 | DNAH11 (UniProt Q96DT5) | -0.001
26 | DAB2 (UniProt P98082) | -0.02
27 | DYNC1LI2 (UniProt O43237) | -0.067
28 | DNAJC7 (UniProt Q99615) | -0.117
29 | DLD (UniProt P09622) | -0.125
30 | DCAF10 (UniProt Q5QP82) | 0.02
31 | DCAF6 isoform 3 (UniProt Q58WW2) | 0.056
32 | FAM122A (UniProt Q96E09) | 0.066
33 | FAM83D (UniProt Q9H4H8) | -0.232
34 | DNAJB1 (UniProt P25685) | -0.015
35 | DNTTIP2 (UniProt Q5QJE6) | -0.234
36 | CTSL (UniProt P07711) | -0.412 (active)
37 | CTSV (UniProt O60911) | -0.917 (active)
38 | EDC3 (UniProt Q96F86) | -0.223
39 | EIF3J (UniProt O75822) | -0.007
